# Where “and” joins values, the source holds several entries; their conditions need not be identical. Identical values can stand only once. A number with no mark means an inactive call. Inconclusive results are not listed. For some of these results: Measured potencies and affinities stand elsewhere. Calls of active or inactive are those of the source. Unless noted, the rule behind the calls is not given here.
# Tests used:
# [1] = Ebola virus entry assay, green fluorescence channel
# [2] = Ebola virus entry assay, blue channel fluorescence
# [3] = qHTS assay for small molecule agonists of the antioxidant response element (ARE) signaling pathway measured by Nrf2-dependant transcriptional activity (AID 720636; active = well fitted curve in the direction sought with a large enough effect in the repeat runs; an effect the other way counts as inactive or inconclusive;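 note: HepG2 cells with an ARE-driven luciferase reporter; % of control where 0% means no effect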); settings: ARE-luc HepG2, Nrf2 luciferase reporter, 16 h; series mostly up to 92.4 µM
# How it was run: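 Nrf2-dependent transcription is measured in ARE-luc HepG2 cells: compound is applied for 16 hr at 37 C after a 6 hr attachment period, and luciferase activity is quantified by luminescence using ONE-Glo.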
# [4] = qHTS assay for small molecule antagonists of the retinoid-related orphan receptor gamma (ROR-gamma) signaling pathway - cell viability counter screen (AID 720652; active = well fitted curve in the direction sought with a large enough effect in the repeat runs; an effect the other way counts as inactive or inconclusive;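 note: CHO reporter cells with doxycycline-induced ROR-gamma expression; compound exposure lasted 16 hr before ATP read; % is set by controls: 0 for no effect and ±100 for the full control effect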); settings: RORgamma reporter cell line viability counter screen; series mostly up to 92.2 µM
# How it was run: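 CHO RORE-LUC/TET-ROR line, 1,000 cells/well, 37 C 5% CO2 5 hr; cpd or DMSO + doxycycline induction, 16 hr. CellTiter-Glo, 30 min RT, luminescence = ATP content.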
# [5] = qHTS assay for small molecule agonists of the antioxidant response element (ARE) signaling pathway measured by Nrf2-dependant transcriptional activity - cell viability counter screen (AID 720653; active = well fitted curve in the direction sought with a large enough effect in the repeat runs; an effect the other way counts as inactive or inconclusive; note: % is set by controls: 0 for no effect and ±100 for the full control effect); settings: ARE-bla HepG2 viability, CellTiter-Glo ATP luminescence, 16 h; hits give low values
# How it was run: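 Cytotoxicity counter screen: intracellular ATP quantified by CellTiter-Glo luminescence in the same ARE-bla HepG2 plates, after 16 h compound exposure and a 2 h beta-lactamase substrate step.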
# [6] = qHTS Assay for Identifying Gametocytocidal Compounds (AID 743244; active = well fitted curve in the direction sought with a large enough effect; an effect the other way counts as inactive or inconclusive;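 note: % is set by controls: 0 for no effect and ±100 for the full control effect; actives lower the fluorescent signal which means gametocytes are killed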); settings: P. falciparum 3D7 stage III-V gametocytes, alamarBlue, 72 h; max response: hits give low values
# How it was run: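 Late gametocytes (III–V), P. falciparum 3D7; 72 h drug, then 24 h alamarBlue; resazurin reduction read by fluorescence.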
# [7] = qHTS assay for cell viability of HEK293 cells (AID 743288; active = well fitted curve in the direction sought with a large enough effect; an effect the other way counts as inactive or inconclusive; note: % is set by controls: 0 for no effect and ±100 for the full control effect; nearly all actives have a fitted effect of over 50% in size); settings: ATP luminescence (CellTiter-Glo), 18 h, hits give low values
# How it was run: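 After 18 h compound exposure at 37 C, parental HEK293 cells (2,000/well) are lysed with CellTiter-Glo and luminescence is read following 30 min at room temperature.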
# [8] = qHTS for Activators of Parkin Expression: LOPAC Validation Assay (FLuc Reporter) (AID 720573; active = well fitted curve in the direction sought with a large enough effect; an effect the other way counts as inactive or inconclusive;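 note: 0% = DMSO and 100% = positive control compounds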); settings: Cell line, PRKN promoter firefly luciferase reporter, vehicle wells = 0, positive control = 100%; series mostly up to 46.1 µM
# How it was run: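 Neuronal cell line stably carrying FLuc/NLuc coincidence reporter under Parkin promoter; cells plated 24 h, then compounds added in 7-point dose response for 24 h at 37 C. FLuc luminescence read; normalized to DMSO and positive control (100%).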
# [9] = target: T1, Hexokinase-4 (Homo sapiens) + Glucokinase regulatory protein (Homo sapiens) (UniProt P35557+Q14397); test: qHTS assay for inhibitors of recombinant human GCK-GKRP interaction: Diaphorase-coupled assay (AID 743205; active = well fitted curve in the direction sought with a large enough effect; an effect the other way counts as inactive or inconclusive); settings: G6PDH/diaphorase resorufin fluorescence; series mostly up to 57.5 µM
# T1 sequence (P35557 whole entry, looked up): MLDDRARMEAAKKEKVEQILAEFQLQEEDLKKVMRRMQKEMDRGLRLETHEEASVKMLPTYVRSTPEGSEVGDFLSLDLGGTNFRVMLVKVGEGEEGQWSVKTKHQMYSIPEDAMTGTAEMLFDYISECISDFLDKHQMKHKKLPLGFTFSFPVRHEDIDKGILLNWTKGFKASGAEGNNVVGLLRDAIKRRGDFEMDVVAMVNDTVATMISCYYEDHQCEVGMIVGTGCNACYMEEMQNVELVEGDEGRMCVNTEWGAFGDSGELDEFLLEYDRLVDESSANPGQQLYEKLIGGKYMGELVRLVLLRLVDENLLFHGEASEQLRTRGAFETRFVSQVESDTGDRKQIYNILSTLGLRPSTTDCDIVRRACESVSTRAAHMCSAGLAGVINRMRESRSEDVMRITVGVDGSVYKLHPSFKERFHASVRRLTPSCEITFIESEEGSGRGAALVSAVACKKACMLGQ
# T1 sequence (Q14397 whole entry, looked up): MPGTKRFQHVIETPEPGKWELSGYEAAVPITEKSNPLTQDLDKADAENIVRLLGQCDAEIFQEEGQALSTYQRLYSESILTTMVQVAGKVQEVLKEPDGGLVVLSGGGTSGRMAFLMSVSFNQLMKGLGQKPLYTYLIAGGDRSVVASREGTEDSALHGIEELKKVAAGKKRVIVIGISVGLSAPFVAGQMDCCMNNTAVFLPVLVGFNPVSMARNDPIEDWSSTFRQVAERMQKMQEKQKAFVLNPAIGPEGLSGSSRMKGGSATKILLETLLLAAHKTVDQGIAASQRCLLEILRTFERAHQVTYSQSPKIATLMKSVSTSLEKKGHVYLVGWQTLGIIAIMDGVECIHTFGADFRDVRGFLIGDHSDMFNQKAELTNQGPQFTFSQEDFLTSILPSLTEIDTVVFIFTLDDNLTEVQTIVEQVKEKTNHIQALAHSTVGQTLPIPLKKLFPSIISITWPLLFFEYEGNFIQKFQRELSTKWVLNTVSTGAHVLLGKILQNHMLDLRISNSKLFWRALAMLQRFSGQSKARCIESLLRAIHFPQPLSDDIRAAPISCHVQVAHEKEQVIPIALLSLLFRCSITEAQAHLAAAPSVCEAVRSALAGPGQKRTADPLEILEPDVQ
# How it was run: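 GST-GCK (10 nM) with FLAG-GKRP (10 nM), 5 mM glucose and 0.4 mM ATP in pH 7.6 Hepes; compounds preincubated 20 min with substrate. G6PDH/diaphorase coupling converts resazurin to resorufin, read kinetically (ex 525/em 590 nm) for 30 min.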
# [10] = target: T1, Hexokinase-4 (Homo sapiens) + Glucokinase regulatory protein (Homo sapiens); test: qHTS assay for inhibitors of recombinant human GCK-GKRP interaction: ADP-Glo assay (AID 743206; active = well fitted curve in the direction sought with a large enough effect; an effect the other way counts as inactive or inconclusive;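 note: plate controls were DMSO plus enzyme for no effect and no enzyme for full effect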); settings: ADP-Glo luminescence, 60 min, 0% = vehicle-only wells with enzyme present; series mostly up to 76.9 µM
# How it was run: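 Pin-transferred compounds meet a 15 nM GST-GCK/15 nM FLAG-GKRP/2 uM S6P mix (dispense concentrations). ATP is then added to 0.4 mM final with 5 mM glucose, and the reaction runs 60 min at room temperature. ADP is quantified luminescently.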
# Throughout, for efficacy: 0% is about no effect.
structure (smiles),measurement,setting,value
O=C1OC(CN2CCOCC2)CN1/N=C/c1ccc([N+](=O)[O-])o1 (centres undefined),efficacy,[1],29.1%
same,outcome,[2],inactive
CC1(C)S[C@@H]2[C@H](NC(=O)C(c3ccccc3)S(=O)(=O)O)C(=O)N2[C@H]1C(=O)O (some centres undefined),efficacy,[1],24.6%
same,outcome,[2],inactive
CCCCCCCCCCOc1cc2c(=O)c(C(=O)OCC)c[nH]c2cc1OCC,efficacy,[1],11%
same,outcome,[2],inactive
C[C@H]1C[C@H](O)c2ccsc2S1(=O)=O,efficacy,[1],20.1%
same,outcome,[2],inactive
CC(=O)Oc1ccc(C)cc1,efficacy,[1],12.2%
same,outcome,[2],inactive
CN(C)CCN(Cc1ccsc1)c1ccccn1,efficacy,[1],-18.4%
same,outcome,[2],inactive
CC(O)C(=O)O (centres undefined),efficacy,[1],12.5%
same,outcome,[2],inactive
CCCC(=O)OCOC(=O)C1=C(C)NC(C)=C(C(=O)OC)C1c1cccc(Cl)c1Cl (centres undefined),efficacy,[1],17.3%
same,outcome,[2],inactive
O=S(=O)(O)c1cc(I)c(O)c2ncccc12,efficacy,[1],29.1%
same,outcome,[2],inactive
CC(C)C(=O)Nc1cccc(C(F)(F)F)c1,efficacy,[1],16.7%
same,outcome,[2],inactive
CN1C(C(=O)Nc2ccccn2)=C(O)c2sccc2S1(=O)=O,efficacy,[1],-30.7%
same,outcome,[2],inactive
CC[N+](CC)(CCNC(=O)C(=O)NCC[N+](CC)(CC)Cc1ccccc1Cl)Cc1ccccc1Cl,efficacy,[1],-9.71%
same,outcome,[2],inactive
O=C(O)Cn1cnnn1,efficacy,[1],14.2%
same,outcome,[2],inactive
CN1[C@@H]2CC(OC(=O)[C@H](CO)c3ccccc3)C[C@H]1[C@@H]1O[C@@H]12 (some centres undefined),efficacy,[1],-18.3%
same,outcome,[2],inactive
CC(=O)c1ccc(S(=O)(=O)NC(=O)NC2CCCCC2)cc1,efficacy,[1],-18.3%
same,outcome,[2],inactive
COc1cc(C)nc(-n2nc(C)cc2OC)n1,efficacy,[1],-14.1%
same,outcome,[2],inactive
C[C@]12CC[C@H]3[C@@H](CCC4=CC(=O)CC[C@@H]43)[C@@H]1CC[C@@H]2OC(=O)CCc1ccco1,efficacy,[1],-14.7%
same,outcome,[2],inactive
CC(=O)OCC(=O)[C@@]1(O)[C@H](C)C[C@H]2[C@@H]3CCC4=CC(=O)C=C[C@]4(C)[C@@]3(F)[C@@H](O)C[C@@]21C,efficacy,[1],26.4%
same,outcome,[2],inactive
O=C(CCBr)N1CCN(C(=O)CCBr)CC1,efficacy,[1],10.2%
same,outcome,[2],inactive
O=C(NCCO[N+](=O)[O-])c1cccnc1,efficacy,[1],-12.5%
same,outcome,[2],inactive
COc1ccc2cc1Oc1cc3c(cc1OC)CC[N+](C)(C)[C@H]3Cc1ccc(cc1)Oc1c(OC)c(OC)cc3c1[C@@H](C2)[N+](C)(C)CC3,efficacy,[1],-25.2%
same,outcome,[2],inactive
Cn1c(=O)c2c(ncn2CCO)n(C)c1=O,efficacy,[1],-37.9%
same,outcome,[2],inactive
CC(=O)[C@H]1CC[C@H]2[C@@H]3C[C@H](C)C4=CC(=O)CC[C@]4(C)[C@H]3[C@@H](O)C[C@]12C,efficacy,[1],-17.9%
same,outcome,[2],inactive
CN=C(NC#N)NCCSCc1csc(N=C(N)N)n1,efficacy,[1],-13.8%
same,outcome,[2],inactive
C[C@]12CCC(=O)C=C1CC[C@@H]1[C@@H]2CC[C@@]2(C)[C@H]1CC[C@]2(C)O,outcome,[3],inactive
same,outcome,[4],inactive
same,max response,[5],11%
same,max response,[6],-12% and -18.1%
same,max response,[7],-18%
same,efficacy,[1],-23%
same,outcome,[2],inactive
COc1cc(/C=C/C(=O)O[C@H]2CC[C@]34C[C@]35CC[C@]3(C)[C@@H]([C@H](C)CCC=C(C)C)CC[C@@]3(C)[C@@H]5CC[C@H]4C2(C)C)ccc1O,efficacy,[1],-25.4%
same,outcome,[2],inactive
CNCCCCOc1ccccc1Cc1ccccc1,efficacy,[1],68.3%
same,AC50,[2],5.62 µM (active)
O=C(CCCN1CCC2(CC1)C(=O)NCN2c1ccccc1)c1ccc(F)cc1,outcome,[8],inactive
same,outcome,[9],inactive
same,outcome,[10],inactive
same,max response,[6],-9.38% and 8.83%
same,efficacy,[1],-27.3%
same,AC50,[2],1.78 µM (active)
CCN[C@H]1CN(CCCOC)S(=O)(=O)c2sc(S(N)(=O)=O)cc21,efficacy,[1],16.3%
same,outcome,[2],inactive
Cc1cc(NS(=O)(=O)c2ccc(N)cc2)no1,efficacy,[1],21.6%
same,outcome,[2],inactive
O=C(O)Cc1ccc(OCCNC[C@H](O)c2ccccc2)cc1,efficacy,[1],-33.3%
same,outcome,[2],inactive
O=C1CC2(CCCC2)CC(=O)N1,efficacy,[1],-26.6%
same,outcome,[2],inactive
COc1ccc(C(=O)NCc2ccc(OCCN(C)C)cc2)cc1OC,efficacy,[1],-7.96%
same,outcome,[2],inactive
NCCCNCCSP(=O)(O)O,efficacy,[1],18%
same,outcome,[2],inactive
Cc1cc2c(cc1CC(=O)c1sccc1S(=O)(=O)Nc1onc(C)c1Cl)OCO2,efficacy,[1],-22.3%
same,outcome,[2],inactive
